Measured values reported in PubChem BioAssay AID1159580 (chemical genetic matrix, 2015).
Where “and” joins values, the source holds several entries; their conditions need not be identical. Equal entries are not always repeated. Out of some 5,500 compounds screened, about 2,000 (36%) were called active. Another 18% or so got no clear call; they are omitted. Rule as the data show it: active = normalized growth mostly below about 0.91 (no sharp cut-off); inconclusive = no clear call, values can overlap the other calls; inactive = mostly above about 0.92. Some of the results follow.

Assay: chemical genetic growth profiling, strain panel (AID 1159580);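 also: tested at 20 µM; growth read once vehicle control cultures reached saturation at 30 °C; 1 = growth at the plate median or of vehicle wells; lower values mean less growth of the strain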
Conditions: S. cerevisiae deletion strains, growth OD

Measured: normalized growth

NCC(=O)CCC(=O)O
inactive: locus YAL013W, strain DEP1, hits give low values 1.01 | locus YAL021C, strain ccr4, hits give low values 1 | locus YAL026C, strain drs2, hits give low values 1.01 | locus YAL030W, strain snc1, hits give low values 0.99 | locus YBL061C, strain skt5, hits give low values 0.979 | locus YBR009C, strain hhf1, hits give low values 1.03 | locus YBR021W, strain FUR4, hits give low values 1.04 | locus YBR023C, strain chs3, hits give low values 0.995 | locus YBR171W, strain sec66, hits give low values 0.962 | locus YBR229C, strain ROT2, hits give low values 1.02 | locus YBR231C, strain swc5, hits give low values 0.968 | locus YBR279W, strain paf1, hits give low values 0.997 | locus YCL011C, strain gbp2, hits give low values 1 | locus YCL016C, strain dcc1, hits give low values 0.998 | locus YCL029C, strain bik1, hits give low values 0.995 | locus YCL061C, strain MRC1, hits give low values 0.983 | locus YCL069W, strain vba3, hits give low values 0.989 | locus YCR088W, strain abp1, hits give low values 0.987 | locus YDL005C, strain med2, hits give low values 0.96 | locus YDL035C, strain GPR1, hits give low values 1.02 | locus YDL040C, strain nat1, hits give low values 0.979 | locus YDL074C, strain BRE1, hits give low values 1.02 | locus YDL101C, strain DUN1, hits give low values 1.01 | locus YDL134C, strain PPH21, hits give low values 1.01 | locus YDL185W, strain tfp1, hits give low values 0.994 | locus YDL192W, strain arf1, hits give low values 0.992 | locus YDR001C, strain nth1, hits give low values 0.997 | locus YDR069C, strain doa4, hits give low values 0.979 | locus YDR101C, strain arx1, hits give low values 0.988 | locus YDR137W, strain rgp1, hits give low values 0.979 | locus YDR150W, strain NUM1, hits give low values 1.02 | locus YDR159W, strain sac3, hits give low values 1 | locus YDR162C, strain NBP2, hits give low values 1.01 | locus YDR195W, strain ref2 0.945 | locus YDR297W, strain sur2, hits give low values 0.99 | locus YDR318W, strain mcm21, hits give low values 0.978 | locus YDR334W, strain swr1, hits give low values 0.984 | locus YDR335W, strain msn5, hits give low values 0.995 | locus YDR388W, hits give low values 0.986 | locus YDR392W, strain spt3, hits give low values 1.05 | locus YDR502C, strain sam2, hits give low values 0.995 | locus YEL003W, strain gim4, hits give low values 0.992 | locus YEL037C, strain rad23, hits give low values 0.979 | locus YEL061C, strain CIN8 (second series), hits give low values 0.99 | locus YEL061C, strain CIN8, hits give low values 1.01 | locus YER015W, strain faa2, hits give low values 0.996 | locus YER016W, strain bim1, hits give low values 1.01 | locus YER110C, hits give low values 0.991 | locus YER111C, strain swi4, hits give low values 0.972 | locus YER155C, strain BEM2 (second series), hits give low values 0.955 | locus YER155C, strain BEM2, hits give low values 1.01 | locus YER167W, strain BCK2, hits give low values 1.01 | locus YFR010W, strain ubp6, hits give low values 0.973 | locus YGL078C, strain dbp3, hits give low values 0.99 | locus YGL086W, strain mad1, hits give low values 1 | locus YGL167C, strain pmr1, hits give low values 0.974 | locus YGL173C, strain kem1, hits give low values 0.971 | locus YGL227W, strain vid30, hits give low values 0.988 | locus YGL240W, strain doc1, hits give low values 0.965 | locus YGL248W, strain PDE1, hits give low values 1.01 | locus YGL253W, strain hxk2, hits give low values 1.01 | locus YGR078C, strain PAC10, hits give low values 1.02 | locus YGR135W, strain pre9, hits give low values 0.982 | locus YGR229C, strain SMI1, hits give low values 1.02 | locus YGR252W, strain gcn5, hits give low values 0.975 | locus YHR013C, strain ard1, hits give low values 0.964 | locus YHR027C, strain rpn1, hits give low values 1 | locus YHR030C, strain SLT2, hits give low values 1.01 and 1.03 | locus YHR079C, strain IRE1 (second series), hits give low values 0.982 | locus YHR079C, strain IRE1, hits give low values 1.03 | locus YHR094C, strain hxt1, hits give low values 0.99 | locus YHR129C, strain ARP1, hits give low values 1.01 | locus YHR142W, strain chs7, hits give low values 0.981 | locus YHR200W, strain rpn10, hits give low values 0.99 | locus YIL066C, strain RNR3, hits give low values 1.02 | locus YIL073C, strain SPO22, hits give low values 1.01 | locus YIL125W, strain kgd1, hits give low values 0.997 | locus YIR030C, strain dcg1, hits give low values 0.994 | locus YJL092W, strain hpr5, hits give low values 0.969 | locus YJL095W, strain BCK1 (second series), hits give low values 0.984 | locus YJL095W, strain BCK1, hits give low values 1.01 and 1.03 | locus YJL115W, strain asf1, hits give low values 0.967 | locus YJL129C, strain trk1, hits give low values 0.98 | locus YJL134W, strain LCB3, hits give low values 1.01 | locus YJL154C, strain vps35, hits give low values 0.979 | locus YJL164C, strain tpk1, hits give low values 1 | locus YJL166W, strain qcr8, hits give low values 0.924 | locus YJL168C, strain set2, hits give low values 0.984 | locus YJL187C, strain SWE1 (second series), hits give low values 1.01 | locus YJL187C, strain SWE1, hits give low values 0.982 | locus YJR043C, strain POL32, hits give low values 1.01 | locus YJR066W, strain TOR1, hits give low values 0.986
